Screening results as filed in PubChem BioAssay.
Shown are actives, neighbours in structure and some others; about 6.1% of the full set was active somewhere.
D1 antagonist: antagonists of human D1 dopamine receptor. HEK293 TREx D1 cells, calcium flux, dopamine EC80; active compounds read low. P21728. 360,000 compounds, 3.2% hits. activity change, negative = inhibition, % at 10 µM; in the data active = activity change below about -30%; note: % is set by controls: 0 for no effect and ±100 for the full control effect
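Inducible Hek293 Trex D1 cells (tetracycline, overnight, 30 C). Calcium dye 30–90 min RT. Antagonist mode: EC80 dopamine added after 180 s compound read.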
D1 agonist: human D1 receptor agonism; P21728; HEK293 T-REx D1 cells, calcium flux, agonist mode; activation, % at 2 µM; 360,000 compounds, 1% hits; AID 504660; in the data active = activation above about 30%; note: 0% is about no effect
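Inducible HEK293 T-REx D1 cells, force-coupled to calcium signalling, were plated at 4000 cells/well with tetracycline and held overnight at 30 C. After no-wash calcium dye loading, compound-evoked calcium rise over 180 s flagged agonists.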
DRD3 agonist: agonists of human D3 dopamine receptor. P35462. D3R DiscoveRx beta-arrestin cells, luminescence, 90 min. max activation, %. 410,000 compounds, 0.58% hits. AID 652048; in the data active = max activation above about 30%; note: 0% is about no effect
Target sequence (P35462 whole entry, looked up): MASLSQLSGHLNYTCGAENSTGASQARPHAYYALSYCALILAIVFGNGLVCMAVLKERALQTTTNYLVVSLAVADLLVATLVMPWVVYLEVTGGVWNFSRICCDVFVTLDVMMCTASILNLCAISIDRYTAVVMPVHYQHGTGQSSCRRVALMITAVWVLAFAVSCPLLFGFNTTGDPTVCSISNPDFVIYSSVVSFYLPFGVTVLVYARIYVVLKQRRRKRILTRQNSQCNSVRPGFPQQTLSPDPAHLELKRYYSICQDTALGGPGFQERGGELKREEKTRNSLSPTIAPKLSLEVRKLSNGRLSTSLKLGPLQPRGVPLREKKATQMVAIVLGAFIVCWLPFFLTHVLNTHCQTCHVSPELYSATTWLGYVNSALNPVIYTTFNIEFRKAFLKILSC
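Cells at 1500/well, incubated overnight, then treated with pinned compounds (dopamine as control) for 90 min at 37 degrees C. DiscoveRx reagent added for 30 - 60 minutes at room temperature; luminescence read.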
D1 PAM: potentiators of human D1 dopamine receptor; AID 504651; 360,000 compounds, 0.036% hits; HEK293 TREx D1 cells, calcium flux, dopamine EC20 potentiation; potentiation, % at 10 µM; in the data active = potentiation above about 30%; note: 0% is about no effect
DRD3 antagonist: blocks the human D3 dopamine receptor; max response, negative = inhibition, %; AID 652054; 360,000 compounds, 2.5% hits; P35462; D3R cells, DiscoveRx beta-arrestin luminescence, antagonist mode; active compounds read low; in the data active = max response below about -50%; inconclusive = no clear call, values can overlap the other calls; note: % is set by controls: 0 for no effect and ±100 for the full control effect
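Cells expressing the human receptor were seeded at 1500 cells/well, incubated overnight at 37 degrees C in 5% CO2, then exposed to library compounds with dopamine controls for 90 minutes at 37 degrees C before luminescent detection.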
Numbers without * were called inactive; ? = inconclusive; / = not tested or not shown.

SMILES	D1 antagonist	D1 agonist	DRD3 agonist	D1 PAM	DRD3 antagonist
CCN1CCC(N(Cc2ccc(F)cc2)C(=O)Nc2cccc(C(F)(F)F)c2)CC1	-24.6	100.2*	-18.5	0.0	/
CC(C)(C)c1ccc(OCC(=O)N2CCCCCC2)c(Br)c1	-35.0*	9.7	2.0	-13.4	1.0
CCc1ccc(NC(=O)c2cccc(N3CCCS3(=O)=O)c2)cc1	-21.6	1.2	2.4	-6.6	/
COc1cccc(NC(=O)[C@H](NC(=O)[C@@H]2Cc3ccccc3CN2)c2ccccc2)c1	0.9	8.6	-18.1	0.7	-92.1*
O=C(CSc1ncn[nH]1)Nc1ccccc1C(=O)O	8.2	-0.5	-3.4	-0.2	-4.3
Cc1cccc(/C=N\Nc2cn[nH]c(=O)c2Cl)c1	-23.2	0.5	-2.7	-7.3	-81.8*
Cc1ccc(NC(=O)CCc2nc(-c3ccccc3F)no2)c(C)c1	-12.3	4.6	-2.3	3.0	/
COc1cc2ncc3c(-c4ccccc4)nn(-c4ccc(C)cc4)c3c2cc1OC	0.8	0.7	19.9	0.1	/
NC(=O)c1c(NC(=O)c2ccncc2)sc2c1CCCCCC2	-7.6	36.7*	3.0	-9.3	6.3
C=CCn1c(SCc2ccc(OC)cc2)nnc1-c1cccnc1	0.8	3.4	-0.6	1.1	-24.7
COc1cccc(NC(=O)CCc2nc(-c3cc(OC)c(OC)c(OC)c3)no2)c1	-10.1	0.7	-4.3	1.9	/
CCCCOc1ccc(/C(O)=C2/C(=O)C(=O)N(Cc3cccnc3)C2c2ccncc2)c(C)c1 (stereo unspecified)	-56.3*	-0.3	5.2	-1.1	?
CCc1ccc(CNC(=O)CSc2cc(=O)n(C)c3ccc(Cl)cc23)cc1	18.2	2.9	-13.7	-3.5	/
Cc1ccc(S(=O)(=O)CCC(=O)c2cccc([N+](=O)[O-])c2)cc1	-31.9*	3.8	-12.0	-12.3	?
Oc1ccc(-c2nc3ncccn3c2Nc2ccc3c(c2)OCO3)cc1	14.4	-2.3	-1.1	-1.5	-55.3*
COc1ccc(S(=O)(=O)NC(C)C(=O)Nc2ccccc2F)cc1 (stereo unspecified)	-3.4	4.1	3.6	0.6	-21.6
COCCCNc1nc(NCc2ccccc2OC)c2cnn(C)c2n1	-1.5	0.9	6.3	0.6	/
Cc1ccc2cc(CN(CCN3CCCC3)C(=O)Nc3ccc(F)cc3)c(=O)[nH]c2c1C	2.9	2.6	-23.6	-4.0	-77.7*
CNC(=O)c1cnc2sc(N3CCC(C)CC3)nn2c1=O	-16.6	0.9	-6.4	-1.7	/
CCN(CC)CCNC(=O)c1cc2c(-c3ccc(Cl)cc3)nn(C)c2s1	7.8	6.1	-16.0	-0.3	?
COc1ccc(CNC(=O)CCc2c(C)nn(-c3ccc(N4CCCCC4)nn3)c2C)c(OC)c1	0.0	-0.2	-5.6	-3.5	/
CCc1ccc(NC(=O)C2CCCN(S(=O)(=O)c3ccc4c(c3)oc(=O)n4C)C2)cc1 (stereo unspecified)	-18.6	-0.1	5.7	-3.2	/
CCCNC(=O)c1cnc2sc(N3CCCCCC3)nn2c1=O	-11.3	1.4	7.8	-5.2	/
Cc1cc(C)cc(OCC(=O)N(Cc2cccs2)c2ccc(Cl)cc2)c1	9.6	33.1*	3.3	1.1	/
Cc1ccc(S(=O)(=O)c2nc(-c3ccccc3Cl)oc2NCCCN2CCOCC2)cc1	-7.7	-1.2	-10.7	-3.8	-53.3*
SMILES	D1 antagonist	D1 agonist	DRD3 agonist	D1 PAM	DRD3 antagonist
Cc1cc(-c2nn(-c3ccccc3F)cc2CN2CCCC(CO)C2)c(C)s1 (stereo unspecified)	11.4	3.0	-4.3	1.6	-52.9*
CCN(Cc1ccccc1)C(=O)c1c(C)oc2ncn(C)c(=O)c12	1.5	2.2	-1.0	-6.2	/
Cc1cc(OCC(=O)NC(C)C)cc(C)c1Cl	-31.5*	6.1	11.9	-4.6	-10.3
CN(Cc1ccccc1)S(=O)(=O)c1ccc(NC(=O)c2cc(=O)c3ccccc3o2)cc1	-6.0	3.4	27.1	-0.8	/
CCCc1cc(N2CCN(c3ccc(OC)cc3)CC2)n2cnnc2n1	-33.5*	4.7	19.5	-1.9	/
CC(=O)c1ccc(NC(=O)COCc2cc(-c3ccco3)on2)cc1	-26.0	3.4	-15.6	0.4	/
Cc1ccc(N=C2NC(=O)S/C2=C\c2ccco2)cc1	-36.1*	9.4	-14.7	-8.0	?
COc1ccc(-c2c(-c3ccsc3)oc(=O)c3cc(OC)c(OC)cc23)cn1	/	/	8.9	/	14.9
Cc1nn(CCc2nn[nH]n2)c2nc(-c3ccc(Br)cc3)cc(C(F)(F)F)c12	-36.1*	3.6	10.0	-1.9	13.0
COc1ccc(C(=O)NC2(C(F)(F)F)C(=O)NC(C)=C2C#N)cc1 (stereo unspecified)	-9.1	-0.9	3.8	-1.8	/
COc1cccc(CNS(=O)(=O)c2ccccc2Br)c1OC	/	/	32.2*	/	5.6
COc1ccc(C2=NOC(Cn3nc(C(=O)NCc4cccc(Br)c4)cc3-c3ccccc3)C2)cc1 (stereo unspecified)	/	/	1.7	/	34.4
O=C(Oc1ccc(Cl)cc1)N1CCOCC1	14.4	-3.0	6.4	-0.4	-3.8
COc1ccc(S(=O)(=O)c2c(SC)nn(CC(=O)Nc3cccc(C)c3C)c2N)cc1	8.8	1.6	-8.4	-1.2	/
CCOC(=O)N1CCC(N(C(=O)Nc2cccc(OC)c2)C(C)CC)CC1 (stereo unspecified)	42.1	0.1	-8.1	7.9	9.5
CC(C)(C)NC(=O)C1CCN(c2nc3ccccc3nc2C(F)(F)F)CC1	3.6	1.7	3.3	-2.7	/
CC1(c2ccc(OC(F)F)cc2)NC(=O)N(CC(=O)Nc2ccc(Cl)cc2F)C1=O (stereo unspecified)	-13.0	36.2*	-5.7	0.1	-8.2
CN1CCCN(c2cc(-c3ccc4ccccc4c3)nc3ccnn23)CC1	/	/	-11.8	/	-66.8*
COc1ccc(-c2cc(C(F)(F)F)nc(SCCC(=O)Nc3cccc(O)c3)n2)cc1	-14.5	2.6	0.6	-8.4	/
